This is part of a sample that, as a whole, favours compounds with a hit. Of some 79,000 tested, about 15% had one in any assay. A number with no mark means an inactive call. Active and inactive are the calls of the source. No stated cut-off is given here; in the data, active means growth inhibition above about 70%; inactive means the rest.

Test [1] in a line: NCI Yeast Anticancer Drug Screen. Data for the rad50 strain (AID 155).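 Further: 0% = growth of vehicle-only cultures of the same strain.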 The following applies: S. cerevisiae rad50 strain growth inhibition; at 50.0 µM; active compounds read high. The method in brief: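 Genetically altered yeast (DNA repair pathway); compound treatment; growth inhibition vs vehicle ctrl.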
The nature of test [2]: NCI Yeast Anticancer Drug Screen. Data for the mec2-1 strain (AID 157). To be noted: S. cerevisiae mec2-1 strain, at 50.0 µM, active compounds read high. The procedure, abridged:
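Cells of the genetically defined mec2-1 yeast strain are incubated with test compound. Inhibition of growth is calculated against vehicle-treated controls.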

Test [3] is described as follows: NCI Yeast Anticancer Drug Screen. Data for the sgs1 mgt1 strain (AID 161).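 Further: 0% = growth of cultures given vehicle only.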 To be noted: S. cerevisiae sgs1 mgt1 strain, at 50.0 µM, active compounds read high. The procedure, abridged:
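Read-out: growth inhibition vs vehicle controls. Cells: mutant yeast strain deficient in DNA damage repair.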

The nature of test [4]: NCI Yeast Anticancer Drug Screen. Data for the cln2 rad14 strain (AID 165).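 Further: 0% = growth equal to vehicle treated cultures.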 The following applies: S. cerevisiae cln2 rad14 strain, at 50.0 µM, active compounds read high. The method in brief: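 The screen exposed genetically defined yeast (cln2 rad14) to test compounds and scored growth inhibition relative to vehicle-treated controls.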
Test [5] is described as follows: NCI Yeast Anticancer Drug Screen. Data for the bub3 strain (AID 167). To be noted: S. cerevisiae bub3 mutant strain, at 50.0 µM, active compounds read high. The method in brief: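 Yeast carrying a defined mutation is treated with each compound, and growth is compared with that of vehicle-exposed cells to give inhibition.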
Test [6] in a line: NCI Yeast Anticancer Drug Screen. Data for the mlh1 rad18 strain (AID 175). The following applies: S. cerevisiae mlh1 rad18 strain growth inhibition; at 50.0 µM; active compounds read high. The procedure, abridged: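 Compound-treated yeast growth, normalised to vehicle controls. Strain bears defined DNA repair mutations.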

Take `CCCCSc1nc2ccccc2c(=O)[nH]1`: the growth inhibition in test [1] is -10.7%; in test [2] it was -13%; in test [3] it was -4.6%; in test [4], 13.3%; in test [5], 9.3%; in test [6] it was 3.1%.
Consider `C=CCn1c(=S)sc2c(=O)[nH]cnc21`, for which the growth inhibition in test [1] was 14.6%; in test [2] it was 1.7%; in test [3] it was 25.8%; in test [4] it was 22.3%; in test [5] it was 8.15%; in test [6], 11.4%.
On to `CC(=O)Nc1ccc(N=C/C=C/c2ccccc2)cc1`, for which the growth inhibition in test [1] is -24.6%; in test [2], -56.5%; in test [3], 5.9%; in test [4] it was 2.05%; in test [5] it was -44.5%; in test [6], 2.05%.
For `CN1CCC(=O)C(c2ccccc2)(c2ccccc2)CC1`, the growth inhibition in test [1] is -8%; in test [2] it was -8.6%; in test [3], 3.45%; in test [4], -24.9%; in test [5] it was 28.4%; in test [6], -26.7%.
For the compound `Oc1ccc(Cl)c2cccnc12`, the growth inhibition in test [1] is 98.9% (active); in test [2] it was 99.5% (active); in test [3], 99.2% (active); in test [4], 97.8% (active); in test [5], 99.3% (active); in test [6], 97.7% (active).
With `COc1ccc(-n2c(=O)c(N=Nc3ccccc3Cl)c(O)n(-c3ccccc3OC)c2=S)cc1`, the growth inhibition in test [1] was 22.4%; in test [2] it was 4.65%; in test [3], 33.2%; in test [4], -33.1%; in test [5], 2.2%; in test [6], 3.2%.
For the compound `CC(Br)C(=O)NCC(=O)NCC(=O)O` (stereo not given), the growth inhibition in test [1] is 31.9%; in test [2], -14.9%; in test [3], -4.2%; in test [4], 16.4%; in test [5], 16.9%; in test [6] it was -4.75%.
As for `C=CCNC(=S)/N=C/C(C(=O)Nc1ccc(Cl)cc1)=C(\C)O`, the growth inhibition was -34.1% in test [1]; -10.1% in test [2]; -30.2% in test [3]; 6.6% in test [4]; -16.8% in test [5]; -12.8% in test [6].
As for `CCC1CN2CCc3cc(OC)c(OC)cc3C2CC1O` (stereo not given), the growth inhibition in test [1] is 1.3%; in test [2], 40.4%; in test [3], 20%; in test [4] it was -3.1%; in test [5], 44.4%; in test [6] it was 27.9%.
On to `CC(=O)OCC1OC(Nc2[nH]c(=O)[nH]c(=O)c2N=O)C(OC(C)=O)C(OC(C)=O)C1OC(C)=O` (stereo not given), for which the growth inhibition in test [1] was 5.75%; in test [2] it was 3.75%; in test [3], 0.95%; in test [4] it was -1.5%; in test [5] it was -1.7%; in test [6] it was -10.3%.
In the case of `NCC(=O)N[C@H]1c2ccsc2/C(=N/O)[C@H]1O`, the growth inhibition is 3.1% in test [1]; 5.95% in test [2]; 3.65% in test [3]; 11.3% in test [4]; -10.2% in test [5]; 33.2% in test [6].
For the compound `O=C(COc1ccc(Cl)cc1)NCCOC(=O)COc1ccc(Cl)cc1`, the growth inhibition in test [1] was 37.5%; in test [2], 20.4%; in test [3] it was 12.2%; in test [4], 18.2%; in test [5] it was 21.3%; in test [6], 52.3%.
`CCOC(=O)C(Cc1cn(C(C)=O)c2ccccc12)P(=O)(OCC)OCC` (stereo not given): the growth inhibition was -12.7% in test [1]; -21.6% in test [2]; -15.2% in test [3]; -1.15% in test [4]; 1.05% in test [5]; -27% in test [6].
Regarding `COC(=O)CCNC(=O)c1ccccc1`, the growth inhibition in test [1] is 3.5%; in test [2] it was -1.6%; in test [3], -4.75%; in test [4] it was -5.75%; in test [5] it was 1.2%; in test [6], -3.25%.
For the compound `CC1CN(c2ccccc2)NC1=O` (stereo not given), the growth inhibition in test [1] was 0.4%; in test [2] it was -32.7%; in test [3], 0.05%; in test [4] it was 27.1%; in test [5], -19.6%; in test [6], -7.55%.
For `CC1(C)NC(=O)N(CCCCCCN2C(=O)NC(C)(C)C2=O)C1=O`, the growth inhibition in test [1] was 5.1%; in test [2], -9.45%; in test [3], 5.85%; in test [4] it was 6.1%; in test [5], -20.2%; in test [6] it was 8.6%.
Take `CC([C@H](c1ccccc1)C1CCC(C(N)=O)(N2CCOCC2)C1)[N+](=O)[O-]` (stereo not given in full): the growth inhibition is 5.8% in test [1]; 7.9% in test [2]; 12.3% in test [3]; 39.1% in test [4]; 4.45% in test [5]; 9.85% in test [6].
On to `Cc1c(F)c(Br)c([N+](=O)[O-])c(C)c1[N+](=O)[O-]`, for which the growth inhibition in test [1] was -7.15%; in test [2], 5.45%; in test [3], -8.8%; in test [4], -4.15%; in test [5], -1.2%; in test [6] it was -17.9%.
On to `CC(C)OC(=O)c1cccnc1`, for which the growth inhibition in test [1] was 16.5%; in test [2] it was 2.2%; in test [3], 7.05%; in test [4], -39%; in test [5], -1.35%; in test [6] it was -2.45%.
Take `Cc1cccc(NC(=O)NC2CCC(CC3CCCCC3)CC2)c1` (stereo not given): the growth inhibition in test [1] is 16.7%; in test [2], 5.8%; in test [3], 7.2%; in test [4] it was -9.6%; in test [5], -1.55%; in test [6], 7.65%.

These data come from PubChem BioAssay (NCI).
